# Laboratory results reported in PubChem BioAssay AID488969 (Vanderbilt High Throughput Screening Facility, 2010).
# Whole data set: some 110,000 compounds, median “z-score” near -0.1, cut for the highest 2% near 2. What follows is part of a selection rich in the highest values, with near analogues and random picks from the rest. Active and inactive are the calls of the source.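 The calls were made as follows: active = z-score in the third read window above 3 or below -3; inactive = the rest.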
# Target: Metabotropic glutamate receptor 8 (Rattus norvegicus) (UniProt P70579)
# Sequence (P70579 whole entry, looked up): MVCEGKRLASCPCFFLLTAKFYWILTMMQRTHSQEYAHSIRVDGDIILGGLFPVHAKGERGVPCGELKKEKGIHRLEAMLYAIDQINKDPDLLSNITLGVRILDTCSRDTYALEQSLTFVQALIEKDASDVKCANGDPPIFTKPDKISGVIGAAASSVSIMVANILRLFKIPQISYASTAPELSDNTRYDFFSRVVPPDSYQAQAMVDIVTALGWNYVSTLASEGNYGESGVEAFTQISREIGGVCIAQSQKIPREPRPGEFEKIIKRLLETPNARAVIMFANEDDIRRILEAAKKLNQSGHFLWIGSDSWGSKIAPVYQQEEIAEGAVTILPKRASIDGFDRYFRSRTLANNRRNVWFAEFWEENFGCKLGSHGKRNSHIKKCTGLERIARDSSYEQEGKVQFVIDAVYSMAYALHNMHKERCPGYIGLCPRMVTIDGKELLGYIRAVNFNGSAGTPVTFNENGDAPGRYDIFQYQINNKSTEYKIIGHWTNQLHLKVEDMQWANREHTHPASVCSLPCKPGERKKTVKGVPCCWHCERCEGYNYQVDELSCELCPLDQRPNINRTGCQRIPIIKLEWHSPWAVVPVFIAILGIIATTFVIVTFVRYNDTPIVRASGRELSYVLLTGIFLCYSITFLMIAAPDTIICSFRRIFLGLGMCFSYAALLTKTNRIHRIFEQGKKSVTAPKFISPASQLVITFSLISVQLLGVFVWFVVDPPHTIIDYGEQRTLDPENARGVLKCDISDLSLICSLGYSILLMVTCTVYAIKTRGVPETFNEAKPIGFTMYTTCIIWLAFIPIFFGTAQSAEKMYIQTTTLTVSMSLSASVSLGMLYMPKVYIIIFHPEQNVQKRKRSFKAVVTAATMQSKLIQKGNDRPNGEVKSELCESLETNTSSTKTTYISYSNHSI
# Experiment: mGluR8 Gi/Go-coupled signaling modulation – cell-based, rat, thallium flux, HTS, primary screen (AID 488969)
# Conditions: HEK293 rat mGluR8, GIRK (G protein-gated inwardly rectifying potassium channel) thallium flux, FluoZin2; at 10 µM; stronger effect = higher value; submaximal glutamate (EC20) added with thallium
row,SMILES,z-score
1,CC(C)C(=O)Nc1nc2c(ncn2C2CC(O)C(CO)O2)c(=O)[nH]1 (stereo unspecified),-0.334
2,CC(C)(C)NC(=O)c1nc2ccccc2s1,0.283
3,CCCCNC(=O)Nc1ccccc1C(=O)NCc1ccco1,0.486
4,COc1ccc2c(c1OC)C(=O)N1N=C(c3ccc(Br)cc3)CC21 (stereo unspecified),-1.04
5,Cc1cc2c(C)cc(=O)oc2c2c1NCCC2,-0.295
6,Cc1ccsc1/C=N/NC(=O)C1CC(=O)N(c2ccccc2)C1 (stereo unspecified),0.243
7,COc1ccccc1C(=O)COC(=O)c1ccccc1OCC(=O)Nc1ccc(SC(F)F)cc1,1.1
8,Cc1cc(Cl)ccc1N=C1N=C(N)c2ccccc21,-1.75
9,CCCCN(CC)CCNC(=O)c1cc2c(=O)n(C)c3ccccc3c2n1C,2.85
10,O=C(OC(C(=O)NC1CCCCC1)c1ccccc1)c1ccco1 (stereo unspecified),-0.0658
11,Cc1ccc(C(=O)N/N=C2\SCC(=O)N2c2cc(C)ccc2C)cc1,-0.396
12,Clc1cccc(CSc2nnc(-c3ccccn3)n2Cc2ccco2)c1,3.12 (active)
13,O=C(Cc1ccccc1)Nc1nc(-c2cccs2)cs1,2.99
14,CCCCCn1c(=N)n(CC(O)COc2ccccc2OC)c2ccccc21 (stereo unspecified),-1.11
15,CCN1CCCC1CNC(=O)c1ccc(N2CCCC2=O)cc1 (stereo unspecified),1.38
16,Cc1cc(C)n(CC(O)CN(c2ccccc2)S(=O)(=O)c2ccccc2)n1 (stereo unspecified),-0.261

row,SMILES,z-score
1,COc1ccccc1NC(=O)c1cc(Cl)ccc1NC(=O)c1ccco1,0.52
2,COc1ccc2nc(NC(=O)CN(c3ccc(C)cc3)S(=O)(=O)c3c(C)nn(C)c3C)sc2c1,0.03
3,Cc1[nH]n(-c2ccccc2)c(=O)c1C=Nc1cnc2ccccc2c1,0.416
4,O=C(NCc1ccco1)c1sc2ccccc2c1Cl,-0.649
5,O=C(c1ccccc1)c1ccc(OCC(O)CN2CCOCC2)cc1 (stereo unspecified),-0.0655
6,Cc1cc(C)c2c(c1)/C(=N/NC(=S)Nc1ccc(F)cc1)CCC2,2.6
7,COc1ccc(NC(=O)CSc2nnc(-c3ccccn3)n2Cc2ccco2)cc1OC,5.76 (active)
8,O=C(NCc1ccc(Cl)cc1Cl)C(=O)N1CCCCC1,0.112
9,CC1CCCCN1C(=O)NC12CC3CC(CC(C3)C1)C2 (stereo unspecified),-0.518
10,CN(C)C=NC(=O)c1ccc([N+](=O)[O-])c(CS(=O)(=O)c2ccc(Cl)cc2)c1,-0.0395
11,CN1CCN(C(=O)NC2CCCCC2)CC1,-0.173
12,COC(=O)CNC(=O)CN1C(=O)N(c2ccc(Cl)cc2)C(N(O)C(=O)Nc2ccc(Cl)cc2)C1(C)C (stereo unspecified),0.0314
13,Clc1ccc2[nH]c3c(NCC4CCCO4)ncnc3c2c1 (stereo unspecified),-3.05 (active)
14,COc1ccc2[nH]c(C)c(C(=O)CN3CCOCC3)c2c1,0.0884
15,CCN(CC)c1nc2ccccc2c(N)c1-c1ccccc1,0.0637
